Assay results: PubChem BioAssay (NCI)
Compounds without any hit were thinned out: in the full panel of roughly 83,000, 20% have a hit.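 Testing used 96-well plates and a 48-hour single-concentration exposure. Example: -40 means 40% of the starting cells died.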 The source made the active and inactive calls. How the source made its calls: active means growth percent below 10; inactive means the rest.

Experiments:
Assay in all cases: NCI-60 one-dose screen, 48 h (100 = growth as untreated, 0 = no growth, -100 = all killed)
Conditions in all cases: 10 µM unless noted
[1] = system: RPMI-8226 leukemia
[2] = system: OVCAR-8 ovarian
[3] = system: OVCAR-5 ovarian
[4] = system: OVCAR-4 ovarian
[5] = system: SK-OV-3 ovarian
[6] = system: OVCAR-3 ovarian
[7] = system: HS 578T breast
[8] = system: IGROV1 ovarian
[9] = system: NCI/ADR-RES ovarian

Measured: growth

COc1cc(/C=C/C(=O)c2ccc(F)cc2)ccc1OCCCCOc1cc2c(cc1OC)C(=O)N1CCCC1C=N2 (stereo unspecified)
inactive: [5] 10.7%
active: [1] -27.4% | [2] 8.79% | [3] -4.68% | [4] -11% | [6] -28.8% | [7] 6.29%

Cc1ccc(C(=O)C(Br)C(Br)c2ccccc2)cc1 (stereo unspecified)
inactive: [1] 48.2% | [2] 96.6% | [3] 102% | [4] 71.9% | [5] 114% | [8] 62.5% | [6] 61.7% | [7] 98.2% | [9] 105%

COc1ccc(Cn2cc3c(c2-c2ccccc2)CCc2cnoc2-3)cc1OC
active: [5] 8.39% | [7] 5.72% | [9] 6.32%
inactive: [1] 22.6% | [2] 38.9% | [3] 75.6% | [4] 41.5% | [8] 37.7% | [6] 13.8%

CCCCCCCCC(=O)Nc1ccc(O)cc1
inactive: [1] 82.3% | [2] 95% | [3] 106% | [4] 95.3% | [5] 100% | [8] 93.7% | [6] 102% | [7] 103% | [9] 82.9%

O=C(O)CS(=O)c1ccc(Cl)cc1 (stereo unspecified)
inactive: [1] 116% | [2] 99% | [3] 95.5% | [4] 114% | [5] 107% | [8] 115% | [6] 115% | [9] 109%

OCCN1CCCN(CCCN2c3ccccc3Sc3ccc(C(F)(F)F)cc32)CC1
inactive: [1] 42.2% | [2] 91% | [3] 83.9% | [4] 54.4% | [5] 77.3% | [8] 41.3% | [6] 78.7% | [7] 29.1% | [9] 73.5%

COc1cc(NC(=O)CSc2nc3ccc(Cl)cc3c(=O)n2-c2ccc(F)cc2)cc(OC)c1OC
inactive: [1] 39.2% | [2] 88.8% | [3] 88.7% | [4] 77.2% | [5] 87.6% | [8] 86.6% | [6] 80.6% | [7] 75% | [9] 81%

CCCCN(CCCC)c1ccc(C(=O)O)cc1
inactive: [1] 102% | [2] 105% | [3] 108% | [4] 101% | [5] 98.5% | [8] 99.3% | [6] 106% | [7] 109% | [9] 106%

COC(c1ccccc1)C(Br)C(=O)c1ccccc1 (stereo unspecified)
inactive: [1] 90.6% | [2] 92.1% | [3] 108% | [4] 93.1% | [8] 96.6% | [6] 115% | [7] 111% | [9] 104%

CCCCCCCCCCCCCCCCCC1=NCCN1CS(=O)(=O)O
inactive: [1] 65% | [2] 36.1% | [3] 76.9% | [4] 82.4% | [5] 70.4% | [6] 50.9% | [9] 59.2%
active: [8] -23.8%

O=C(NC(=S)NNC(=S)NNc1ccccc1)c1ccccc1
inactive: [1] 19.8% | [2] 20.9% | [3] 59.7% | [4] 84.8% | [5] 89.9% | [8] 33.4% | [6] 71.6% | [7] 15.2% | [9] 75.4%

Cc1cc(CSc2ccc(Cl)cc2)ccc1N
inactive: [1] 15.5% | [2] 99.8% | [3] 99.6% | [4] 96.9% | [5] 106% | [8] 86% | [6] 97.6% | [9] 95%

CN(C)CCOC(=O)C(C)(C)C
inactive: [1] 106% | [2] 99.7% | [3] 103% | [4] 111% | [8] 106% | [6] 111% | [7] 105% | [9] 110%

O=C1C(Br)=CC2C1C1C3CCC3C2(Br)C12OCCO2 (stereo unspecified)
inactive: [2] 28.5% | [3] 33.5% | [4] 59.2% | [5] 32.1% | [8] 36.7% | [6] 12.5% | [9] 51.3%
active: [1] 7.82%

CCCCCCCCCC(C)NC(=O)CCl (stereo unspecified)
inactive: [1] 97.6% | [2] 88.3% | [3] 107% | [4] 89.4% | [5] 103% | [8] 25.6% | [6] 89.3% | [7] 102% | [9] 101%

Cc1ncc(C(=O)Nc2ccc(CN3CCN(C)CC3)c(C(F)(F)F)c2)cc1C#Cc1c(N)ncc2ccccc12
active: [1] -47.5% | [2] -85.7% | [3] -92.6% | [4] -58.8% | [5] -2.88% | [8] -77.1% | [6] -68.9% | [7] -25.5% | [9] -70%

COc1cc2cc3cc4cc(OC)c(OC)cc4c(C)[n+]3cc2cc1OC (tested in a mixture with another compound)
inactive: [1] 43% | [2] 76.2% | [3] 104% | [4] 83.8% | [5] 107% | [6] 65.9% | [7] 90.1% | [9] 93.1%

COC1=C(OC)C(=O)c2ccccc2C1=O
inactive: [1] 97.5% | [2] 93.3% | [3] 101% | [4] 74.9% | [5] 111% | [8] 104% | [6] 87.8% | [9] 94.3%

Cc1ccc(C(=O)Nc2ccc(CN3CCN(C)CC3)c(C(F)(F)F)c2)cc1C#Cc1cnc(N)c2ccc(C#N)cc12
active: [5] 2.3%
inactive: [1] 20.2% | [2] 27.8% | [3] 98.4% | [4] 48.8% | [8] 16.3% | [6] 61.2% | [7] 47.4% | [9] 49.8%

Cc1ncc(C(=O)Nc2ccc(CN3CCN(C)CC3)c(C(F)(F)F)c2)cc1C#Cc1cnc(NC2CC2)c2ncccc12
active: [1] -41.1% | [2] -91.7% | [3] -91.1% | [4] -60.5% | [8] -80.4% | [6] -90.4% | [9] -41.9%
inactive: [5] 43.3% | [7] 43%

COc1ccc(C(=O)NCCNc2nccc(-c3c(-c4ccc(F)cc4)nc4sccn34)n2)cc1
inactive: [1] 40.5% | [2] 49.4% | [3] 62.4% | [4] 80.5% | [5] 70.6% | [8] 31% | [6] 80.7% | [7] 28.7% | [9] 62.3%

COc1cc2oc(-c3ccc(NC(=O)c4ccccc4)cc3)cc(=O)c2c(OC)c1OC
inactive: [1] 73.7% | [2] 77.9% | [3] 86.6% | [4] 64.6% | [5] 101% | [8] 84.2% | [6] 92.9% | [7] 80.7% | [9] 89.4%

CC(C)OC(=O)[C@H](C)N[P@@](=O)(OC[C@@]1(C)O[C@@H](n2cc(F)c(N)nc2=O)C[C@@H]1O[P@](=O)(N[C@@H](C)C(=O)OC(C)C)Oc1ccccc1)Oc1ccccc1
inactive: [1] 105% | [2] 79.4% | [3] 110% | [4] 112% | [8] 94.4% | [6] 102% | [7] 85.6%

COc1ccc2c(N)ncc(C#Cc3cc(C(=O)Nc4ccc(CN5CCN(C)CC5)c(C(F)(F)F)c4)cnc3C)c2c1
active: [1] -45.1% | [2] -34.7% | [3] -21.6% | [4] 0.668% | [8] -71.6%
inactive: [6] 11.7% | [7] 30% | [9] 16%

COc1cc(C(=O)Nc2ccc(N(C)C)cc2)cc(OC)c1OC
inactive: [1] 97.7% | [2] 92.2% | [3] 94.7% | [4] 93.1% | [5] 85.7% | [8] 93.7% | [6] 101% | [7] 95.5% | [9] 87.3%

Cc1nn(-c2ccccc2)c(N)c1N=C1NC(=O)/C(=C/c2ccc(Cl)cc2)S1
inactive: [1] 49.5% | [2] 91.6% | [3] 86.6% | [4] 75.2% | [5] 88% | [8] 104% | [6] 68.8% | [7] 93.1% | [9] 92.2%

NC(N)=N/N=C/c1cccc(Br)c1
inactive: [1] 95.3% | [2] 110% | [3] 104% | [4] 91.6% | [5] 91.4% | [8] 86.4% | [6] 99.8% | [9] 103%

C[C@]12C=CC(=O)C=C1[C@@H](F)C[C@@H]1[C@@H]2[C@@H](O)C[C@@]2(C)[C@H]1CC[C@]2(O)C(=O)CO
inactive: [1] 72.7% | [2] 83.9% | [3] 77.2% | [4] 106% | [5] 71.3% | [6] 96.3% | [9] 91.5%
